In ChEMBL document CHEMBL1961873, “Compounds: GSK PKIS; Assays: Nanosyn kinase panel” (2012):

What was measured:
[1] = target: T1, Inhibitor of nuclear factor kappa-B kinase subunit epsilon (Homo sapiens) (UniProt Q14164); settings: at 1 µM;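 also: reported values are averaged percent inhibition figures against human IKKε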
T1 sequence (whole entry): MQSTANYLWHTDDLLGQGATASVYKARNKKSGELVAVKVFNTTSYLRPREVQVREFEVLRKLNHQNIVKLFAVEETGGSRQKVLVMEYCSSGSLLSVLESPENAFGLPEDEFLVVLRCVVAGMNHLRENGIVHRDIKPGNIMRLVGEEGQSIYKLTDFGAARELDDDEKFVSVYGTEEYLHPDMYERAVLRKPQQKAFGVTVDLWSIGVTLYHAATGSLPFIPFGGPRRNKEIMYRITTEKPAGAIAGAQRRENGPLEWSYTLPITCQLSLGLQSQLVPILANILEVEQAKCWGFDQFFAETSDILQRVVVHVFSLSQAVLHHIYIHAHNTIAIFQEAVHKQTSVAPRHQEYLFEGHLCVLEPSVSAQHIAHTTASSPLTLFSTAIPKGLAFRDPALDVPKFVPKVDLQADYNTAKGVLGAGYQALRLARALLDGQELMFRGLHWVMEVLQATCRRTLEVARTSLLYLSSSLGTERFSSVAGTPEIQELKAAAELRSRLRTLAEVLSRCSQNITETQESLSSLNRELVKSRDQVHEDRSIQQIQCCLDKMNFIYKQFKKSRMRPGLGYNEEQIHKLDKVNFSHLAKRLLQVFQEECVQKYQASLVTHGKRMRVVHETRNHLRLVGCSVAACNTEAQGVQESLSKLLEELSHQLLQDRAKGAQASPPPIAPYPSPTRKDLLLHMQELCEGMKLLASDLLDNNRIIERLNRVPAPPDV

[2] = target: T2, Serine/threonine-protein kinase Nek1 (Homo sapiens) (UniProt Q96PY6); settings: at 0.1 µM
T2 sequence (whole entry): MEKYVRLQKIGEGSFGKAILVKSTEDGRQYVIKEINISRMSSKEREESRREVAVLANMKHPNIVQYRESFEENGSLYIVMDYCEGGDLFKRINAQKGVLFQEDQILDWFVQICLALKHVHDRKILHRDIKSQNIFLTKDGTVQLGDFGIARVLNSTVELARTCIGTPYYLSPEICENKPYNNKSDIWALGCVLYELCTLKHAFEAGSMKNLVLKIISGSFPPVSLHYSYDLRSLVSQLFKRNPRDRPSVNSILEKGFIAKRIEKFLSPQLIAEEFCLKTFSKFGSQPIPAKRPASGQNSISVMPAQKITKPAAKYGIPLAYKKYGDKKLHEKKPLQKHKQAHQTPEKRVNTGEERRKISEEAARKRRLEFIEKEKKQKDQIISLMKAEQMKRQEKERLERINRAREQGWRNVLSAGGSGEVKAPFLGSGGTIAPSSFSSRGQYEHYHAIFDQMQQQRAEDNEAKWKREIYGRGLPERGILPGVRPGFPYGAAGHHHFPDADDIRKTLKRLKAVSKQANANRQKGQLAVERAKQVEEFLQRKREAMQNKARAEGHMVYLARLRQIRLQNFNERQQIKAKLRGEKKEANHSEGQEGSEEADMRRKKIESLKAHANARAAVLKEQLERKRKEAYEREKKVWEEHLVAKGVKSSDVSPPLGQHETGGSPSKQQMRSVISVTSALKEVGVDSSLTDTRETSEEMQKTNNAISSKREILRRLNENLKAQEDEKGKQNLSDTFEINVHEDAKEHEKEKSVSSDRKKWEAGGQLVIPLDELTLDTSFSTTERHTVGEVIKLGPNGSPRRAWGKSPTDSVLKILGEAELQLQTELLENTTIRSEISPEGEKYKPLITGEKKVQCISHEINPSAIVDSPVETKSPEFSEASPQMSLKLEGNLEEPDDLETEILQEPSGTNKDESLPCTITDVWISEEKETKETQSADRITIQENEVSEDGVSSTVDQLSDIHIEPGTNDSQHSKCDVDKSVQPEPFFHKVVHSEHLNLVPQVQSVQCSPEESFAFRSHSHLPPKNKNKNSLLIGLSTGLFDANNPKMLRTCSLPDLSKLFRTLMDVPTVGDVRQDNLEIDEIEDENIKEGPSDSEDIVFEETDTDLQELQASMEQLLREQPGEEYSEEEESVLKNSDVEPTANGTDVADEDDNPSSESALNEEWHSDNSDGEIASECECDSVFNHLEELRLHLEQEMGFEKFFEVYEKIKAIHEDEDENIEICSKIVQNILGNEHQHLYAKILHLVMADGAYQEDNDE

[3] = target: T2, Serine/threonine-protein kinase Nek1 (Homo sapiens); settings: at 1 µM
[4] = target: T3, Serine/threonine-protein kinase Nek2 (Homo sapiens) (UniProt P51955); settings: at 0.1 µM
T3 sequence (whole entry): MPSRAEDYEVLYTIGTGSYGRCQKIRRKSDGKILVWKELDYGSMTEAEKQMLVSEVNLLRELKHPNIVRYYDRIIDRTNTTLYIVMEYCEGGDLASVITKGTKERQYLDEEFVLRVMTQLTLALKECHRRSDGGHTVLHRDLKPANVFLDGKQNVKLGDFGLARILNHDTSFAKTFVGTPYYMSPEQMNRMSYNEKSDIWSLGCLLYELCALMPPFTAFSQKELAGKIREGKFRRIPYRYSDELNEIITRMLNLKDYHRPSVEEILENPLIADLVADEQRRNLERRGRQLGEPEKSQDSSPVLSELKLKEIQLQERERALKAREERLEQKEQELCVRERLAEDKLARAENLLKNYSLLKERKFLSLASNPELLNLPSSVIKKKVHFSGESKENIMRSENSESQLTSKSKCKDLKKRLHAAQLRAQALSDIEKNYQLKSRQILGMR

[5] = target: T3, Serine/threonine-protein kinase Nek2 (Homo sapiens); settings: at 1 µM
[6] = target: Serine/threonine-protein kinase Nek6 (Homo sapiens) (UniProt Q9HC98); settings: at 0.1 µM
Serine/threonine-protein kinase Nek6 (Homo sapiens), sequence (Q9HC98 whole entry): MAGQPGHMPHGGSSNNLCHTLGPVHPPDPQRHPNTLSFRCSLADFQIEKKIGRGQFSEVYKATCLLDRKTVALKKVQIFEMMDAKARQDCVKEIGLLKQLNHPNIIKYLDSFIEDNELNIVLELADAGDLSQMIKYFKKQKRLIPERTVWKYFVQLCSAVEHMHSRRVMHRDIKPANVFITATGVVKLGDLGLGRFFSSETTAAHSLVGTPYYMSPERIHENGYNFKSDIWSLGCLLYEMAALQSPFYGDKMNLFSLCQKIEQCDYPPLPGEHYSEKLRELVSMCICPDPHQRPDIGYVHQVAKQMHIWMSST

[7] = target: Serine/threonine-protein kinase Nek6 (Homo sapiens) (UniProt Q9HC98); settings: at 1 µM
[8] = target: Serine/threonine-protein kinase Nek7 (Homo sapiens) (UniProt Q8TDX7); settings: at 0.1 µM
Serine/threonine-protein kinase Nek7 (Homo sapiens), sequence (Q8TDX7 whole entry, looked up): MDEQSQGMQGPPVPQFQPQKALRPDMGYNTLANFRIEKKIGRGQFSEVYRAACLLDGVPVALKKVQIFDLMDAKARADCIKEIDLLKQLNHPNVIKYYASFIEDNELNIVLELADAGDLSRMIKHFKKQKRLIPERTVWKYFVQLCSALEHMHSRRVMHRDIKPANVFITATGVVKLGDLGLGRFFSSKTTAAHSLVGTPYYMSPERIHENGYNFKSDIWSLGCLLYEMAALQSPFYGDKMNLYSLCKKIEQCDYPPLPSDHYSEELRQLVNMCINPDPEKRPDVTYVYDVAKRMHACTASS

[9] = target: Serine/threonine-protein kinase Nek7 (Homo sapiens) (UniProt Q8TDX7); settings: at 1 µM
[10] = target: T4, Serine/threonine-protein kinase Nek9 (Homo sapiens) (UniProt Q8TD19); settings: at 0.1 µM;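 also: reported value is the mean percent inhibition of NEK9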
T4 sequence (whole entry): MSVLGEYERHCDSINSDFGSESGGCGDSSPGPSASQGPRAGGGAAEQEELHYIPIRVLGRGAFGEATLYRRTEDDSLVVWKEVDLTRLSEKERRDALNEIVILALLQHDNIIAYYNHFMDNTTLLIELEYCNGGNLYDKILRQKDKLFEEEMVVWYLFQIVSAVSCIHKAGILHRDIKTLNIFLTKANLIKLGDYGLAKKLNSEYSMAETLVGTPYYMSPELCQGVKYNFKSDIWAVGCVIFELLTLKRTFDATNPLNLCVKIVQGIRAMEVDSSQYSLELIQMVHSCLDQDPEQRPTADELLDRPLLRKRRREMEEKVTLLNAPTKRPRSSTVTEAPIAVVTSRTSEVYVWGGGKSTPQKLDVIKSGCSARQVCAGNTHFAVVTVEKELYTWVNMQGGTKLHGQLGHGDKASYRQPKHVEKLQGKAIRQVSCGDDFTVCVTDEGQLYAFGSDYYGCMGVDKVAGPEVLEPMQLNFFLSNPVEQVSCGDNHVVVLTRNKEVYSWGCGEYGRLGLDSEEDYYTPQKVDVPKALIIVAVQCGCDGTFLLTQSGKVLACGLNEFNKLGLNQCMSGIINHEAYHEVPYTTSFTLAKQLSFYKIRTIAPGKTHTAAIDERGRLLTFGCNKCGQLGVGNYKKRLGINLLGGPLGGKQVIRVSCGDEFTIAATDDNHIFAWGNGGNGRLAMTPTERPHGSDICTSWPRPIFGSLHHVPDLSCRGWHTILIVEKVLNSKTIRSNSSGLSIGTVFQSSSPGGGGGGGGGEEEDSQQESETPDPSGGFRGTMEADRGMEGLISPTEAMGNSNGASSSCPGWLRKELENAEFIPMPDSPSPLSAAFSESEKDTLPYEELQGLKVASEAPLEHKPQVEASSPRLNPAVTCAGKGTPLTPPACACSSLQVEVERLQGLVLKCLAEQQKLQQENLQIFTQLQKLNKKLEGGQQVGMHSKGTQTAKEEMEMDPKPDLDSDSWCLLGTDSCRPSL

SMILES | inhibition [1] [%] | inhibition [2] [%] | inhibition [3] [%] | inhibition [4] [%] | inhibition [5] [%] | inhibition [6] [%] | inhibition [7] [%] | inhibition [8] [%] | inhibition [9] [%] | inhibition [10] [%]
c1ccc(COc2ccc(Nc3ncnc4ccc(-c5ccco5)cc34)cc2)cc1 | 3.49 | 0.6 | 1.07 | 1.15 | 0.92 | -0.18 | -0.36 | -0.99 | 1.84 | 1.17
COc1ccc2[nH]c3c4[nH]c5ccc(OC)cc5c4c4c(c3c2c1)C(=O)NC4=O | 36.3 | 0.76 | 1.99 | 4.36 | 5.74 | 5.36 | 5.14 | 3.71 | 5.28 | 2.96
Clc1ccc(-c2nn3ncccc3c2-c2ccnc(Nc3ccccc3)n2)cc1 | -3.51 | 1.79 | 1.38 | 2.53 | 1.79 | 2.55 | 2.29 | 2.07 | 1.34 | 5.9
COc1cc(Nc2nccc(Nc3ccc4c(C)n[nH]c4c3)n2)cc(OC)c1OC | 12.9 | 1.89 | 7.77 | 0.97 | 0.41 | -1.67 | -0.68 | 3.64 | 2.17 | 0.16
CCNC(=O)O[C@H]1CN[C@H](C#Cc2cc3ncnc(Nc4ccc(OCc5cccc(F)c5)c(Cl)c4)c3s2)C1 | 2.76 | 1.8 | 2.36 | 3.33 | 6.2 | 3.89 | 0.56 | 3.85 | 3.51 | 12
CS(=O)(=O)CCNCc1coc(-c2ccc3ncnc(Nc4ccc(OCc5ccccc5)cc4)c3c2)c1 | 4.57 | 2.15 | 3.07 | 4.2 | 2.21 | 1.54 | 2.23 | 2.37 | 3.98 | 8.97
NS(=O)(=O)c1ccc(Nc2ncc(-c3ccccc3)o2)cc1 | 5.67 | 2.41 | 5.75 | 4.32 | 4.17 | 2.71 | 1.65 | 2.06 | 2.65 | 3.91
COc1cc2ncn(-c3cc(OCc4ccccc4C(F)(F)F)c(C(=O)N(C)C)s3)c2cc1OC | 2.1 | 0.82 | 4.81 | 0.75 | 2.7 | 1.08 | -2.22 | 2.1 | 0.24 | 0.62
NS(=O)(=O)c1ccc(N/N=C2\C(=O)Nc3ccc4ncccc4c32)cc1 | 44.7 | 1.98 | 5.54 | 3.42 | 4.79 | -0.98 | -0.3 | 4.59 | 7.69 | 9.44
CC(=O)NCc1cccc(C#Cc2cncnc2Nc2ccc(OCc3cccc(F)c3)c(Cl)c2)c1 | -1 | 0.64 | 1.25 | 0.96 | 0.7 | -1.02 | -2.65 | 4.09 | 2.44 | 0.38
O=C(Nc1n[nH]c2cc(-c3ccc(F)cc3)ccc12)C1CC1 | 3.59 | 2.65 | 1.94 | 4.38 | 4.67 | 0.6 | 2.6 | 5.51 | 3 | 8.59
Nc1ncc(-c2cccc(S(N)(=O)=O)c2)c2scc(-c3ccc(F)c(Cl)c3)c12 | 6.28 | 1.83 | 3.98 | 4.7 | 4.74 | 2.28 | 3.81 | 3.41 | -0.15 | 5.04
CCn1c(-c2nonc2N)nc2c(C#CC(C)(C)O)nc(OC[C@H](N)c3ccccc3)cc21 | 37.9 | 2.39 | 2.81 | 2.31 | 4.1 | -0.95 | 1.56 | 1.87 | 3.72 | 6.95
CCn1c(-c2nonc2N)nc2c(C#CC(C)(C)O)ncc(OC3CCNCC3)c21 | 95.8 | 2.28 | 2.37 | 3.31 | 2.51 | -0.18 | 1.86 | -3.88 | 5.15 | 2.14
COc1ccc(CNC(=O)c2ccc(-c3cc(-c4nnc(C)o4)ccc3C)cc2)cc1 | 3.56 | 3.38 | 1.51 | 1.12 | 3.44 | -0.69 | 4.26 | 1.72 | -1.14 | 1.2
O=S(=O)(CCNCc1ccc(-c2ccc3ncnc(Nc4ccc(OCc5cccc(F)c5)c(Cl)c4)c3c2)o1)c1ccccc1 | 7.29 | 3.48 | 5.88 | 5.1 | 7.03 | 4.21 | 2.74 | 3.88 | 5.26 | 4.93
Cc1ccc2c(-c3ccnc(Nc4ccccc4)n3)c(-c3ccc(F)cc3)nn2n1 | 3.29 | 2.02 | 2.14 | 4.21 | 3 | 4.02 | -0.68 | 2.06 | 2.94 | -1.05
CNC(=O)c1cccc(C#Cc2cncnc2Nc2ccc(OCc3cccc(F)c3)c(Cl)c2)c1 | 1.01 | -0.52 | -1.06 | 0.09 | -0.96 | 1.08 | 1.68 | 0.01 | 0.48 | 0.64
Nc1nc(-c2cccc(Cl)c2)c(-c2ccc3ncccc3n2)s1 | 8.93 | 2.49 | 6.68 | 5.95 | 4.63 | 3.94 | 6.59 | 1.99 | 4.09 | 6.55
